This passage reports growth results from PubChem BioAssay (NCI).

Structures are written as SMILES. About 83,000 compounds went through this panel and 20% of them were active in at least one assay; those are over-represented in the sample as a whole.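 Assay: single dose, 48 h. Readout: percent growth (0 = no net growth; negative = cell death). Active: <10.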 Values without a mark were called inactive. Active and inactive are the calls of the source.

Test systems include HCT-15 colon; HT29 colon; SNB-19 CNS; U251 CNS; PC-3 prostate; SK-MEL-5 melanoma; UACC-62 melanoma; LOX IMVI melanoma; SK-MEL-28 melanoma.
What all share (test): NCI-60 one-dose screen, 48 h (100 = growth as untreated, 0 = no growth, -100 = all killed)
Holding throughout (details): 10 µM unless noted

For `N#C/C(C(=O)c1ccccc1)=C1/C(=O)Nc2ccc(F)cc21`, the growth was 106% with HCT-15 colon; 116% with HT29 colon; 98.4% in the assay with SNB-19 CNS; 104% with U251 CNS; 93.3% in the assay with PC-3 prostate; 103% in the assay on SK-MEL-5 melanoma. Also, the growth with UACC-62 melanoma was 92.7%; in the assay on LOX IMVI melanoma, 100%; in the assay on SK-MEL-28 melanoma, 108%.
As to `O=C(Nc1ccc(Oc2ccc(F)cc2)c(Cl)c1)c1cnccn1`, the growth in the assay on HCT-15 colon was 47.7%; with HT29 colon, 23.7%; in the assay with U251 CNS, 38.2%; in the assay with PC-3 prostate, 76%; in the assay on SK-MEL-5 melanoma, 49.5%; in the assay with UACC-62 melanoma it was 50.3%. For the same compound, the growth is 51.5% in the assay with LOX IMVI melanoma and 76.9% in the assay on SK-MEL-28 melanoma.
As to `COc1ccc2c(c1)C(C)Cc1c(Cl)nc(C)nc1N2C` (centres undefined), the growth was 18.4% in the assay with HCT-15 colon; -13.3% (active) in the assay on HT29 colon; 24.7% in the assay with SNB-19 CNS; 21.9% in the assay with U251 CNS; 24% in the assay with SK-MEL-5 melanoma; 27% with UACC-62 melanoma. In addition, the growth in the assay on LOX IMVI melanoma was 43.7%; in the assay on SK-MEL-28 melanoma, 80.1%.
`COC(=O)[C@]1(C)CC[C@]2(C)CC[C@]3(C)C(=CC(=O)[C@@H]4[C@@]5(C)CCC(=O)NC(C)(C)[C@@H]5CC[C@]43C)[C@@H]2C1`: the growth in the assay with HCT-15 colon was -19.6% [100 µM] (active); in the assay with HT29 colon, -55% [100 µM] (active); in the assay with SNB-19 CNS it was -89.8% [100 µM] (active); in the assay with U251 CNS it was -89.2% [100 µM] (active); in the assay with PC-3 prostate it was -65.8% [100 µM] (active); with SK-MEL-5 melanoma, -94% [100 µM] (active). Also, the growth was -88.9% [100 µM] (active) in the assay with UACC-62 melanoma, -97.7% [100 µM] (active) in the assay with LOX IMVI melanoma and -67.3% [100 µM] (active) with SK-MEL-28 melanoma.
As to `COc1cc(C)cc2oc3oc(=O)c(-c4nc5ccccc5s4)cc3c(=O)c12`, the growth in the assay with HCT-15 colon was 102%; in the assay on HT29 colon it was 103%; in the assay with SNB-19 CNS, 92.9%; in the assay with U251 CNS, 93.4%; with PC-3 prostate, 94.1%; with SK-MEL-5 melanoma it was 99.5%. For the same compound, the growth in the assay with UACC-62 melanoma was 67.7%; in the assay on LOX IMVI melanoma it was 94.1%; with SK-MEL-28 melanoma, 93.2%.
Regarding `COC(=O)c1c(C)[nH]c(/C=C2\N=C(c3ccc[nH]3)C=C2OC)c1C`, the growth with HCT-15 colon was 0.837% (active); in the assay with HT29 colon, -13.8% (active); with SNB-19 CNS, 30.5%; with U251 CNS it was -27.9% (active); in the assay on PC-3 prostate, 9.06% (active); in the assay on UACC-62 melanoma, -62.8% (active). The growth in the assay on LOX IMVI melanoma was -56.8% (active); in the assay with SK-MEL-28 melanoma, -27.8% (active).
Take `CCOC(=O)COc1ccc2c(c1)O/C(=C\c1ccc(O)cc1)C2=O`: the growth in the assay on HCT-15 colon is 101%; with HT29 colon it was 108%; in the assay on SNB-19 CNS it was 102%; with U251 CNS it was 107%; in the assay on PC-3 prostate, 112%; in the assay with SK-MEL-5 melanoma, 102%. For the same compound, the growth with UACC-62 melanoma was 98.9%; in the assay on LOX IMVI melanoma, 97.9%; in the assay with SK-MEL-28 melanoma, 106%.
Turning to `COc1ccc(-c2nc3ccccn3c2/C=C/C(=O)c2cc(OC)c(OC)c(OC)c2)cc1OC`, the growth is 22.1% with HCT-15 colon; 16.7% in the assay with HT29 colon; 29.8% with SNB-19 CNS; 7.81% (active) in the assay with U251 CNS; 19.9% in the assay with UACC-62 melanoma; 4.18% (active) with LOX IMVI melanoma. The growth in the assay on SK-MEL-28 melanoma is 29.1%.
In the case of `CC(C)CCSC1=CC(=O)c2ccccc2C1=O`, the growth with HCT-15 colon is 72%; with HT29 colon it was 97%; with SNB-19 CNS, 92.3%; with U251 CNS it was 86.3%; in the assay with PC-3 prostate it was 37.8%; with SK-MEL-5 melanoma, 67.8%. Further, the growth in the assay on UACC-62 melanoma is 74%; with LOX IMVI melanoma it was 38%; in the assay on SK-MEL-28 melanoma, 27.2%.
Regarding `COc1cc(-c2nc(SCCC(C)C)nc(Nc3ccccc3)c2C#N)cc(OC)c1OC`, the growth is 96.8% in the assay on HCT-15 colon; 82.3% in the assay with HT29 colon; 99.4% in the assay on SNB-19 CNS; 85% with U251 CNS; 83.8% with PC-3 prostate; 97.3% in the assay with SK-MEL-5 melanoma. The figures for the growth in the assay with UACC-62 melanoma, in the assay with LOX IMVI melanoma and in the assay with SK-MEL-28 melanoma were 71.8%, 99.4% and 103%, respectively.
For the compound `O=C(C[n+]1ccn(CC(OCc2ccc(Cl)cc2Cl)c2ccc(Cl)cc2Cl)c1)c1ccc(F)cc1` (centres undefined), the growth in the assay on HCT-15 colon was 75.7%; in the assay with HT29 colon, -73.8% (active); in the assay on SNB-19 CNS, -95.9% (active); in the assay on U251 CNS it was -81.7% (active); in the assay on PC-3 prostate, -88.5% (active); with SK-MEL-5 melanoma it was -99.3% (active). In addition, the results for the growth in the assay with UACC-62 melanoma, in the assay on LOX IMVI melanoma and in the assay on SK-MEL-28 melanoma were -95.8% (active), -87.4% (active) and -95.5% (active), respectively.
Regarding `CCn1cc(-c2[nH]c(=S)ncc2-c2ccc(Cl)cc2)c(-c2ccc(Br)cc2)n1`, the growth is 85.5% in the assay on HCT-15 colon; 92.1% with HT29 colon; 75.6% with SNB-19 CNS; 74.3% with U251 CNS; 86.4% in the assay with SK-MEL-5 melanoma; 76.7% in the assay with UACC-62 melanoma. For the same compound, the growth was 86.8% in the assay with LOX IMVI melanoma and 73.7% in the assay on SK-MEL-28 melanoma.
With `CCCCC1COc2cccc3c2N1C=C/C3=C\C(=O)n1ccc2ccccc21` (centres undefined), the growth in the assay with HCT-15 colon is 47.6%; in the assay with HT29 colon it was 43.9%; with SNB-19 CNS, 84.9%; with U251 CNS, 76.5%; with PC-3 prostate, 65.9%; with SK-MEL-5 melanoma, 78.5%. Also, the growth was 56.3% in the assay on UACC-62 melanoma and 92.5% in the assay with SK-MEL-28 melanoma.
For the compound `CC(=O)Nc1ccc(C=Nc2ccc3ccccc3c2)cc1`, the growth in the assay with HCT-15 colon is 105%; in the assay on HT29 colon it was 105%; in the assay with SNB-19 CNS it was 92.9%; in the assay with U251 CNS, 113%; in the assay on PC-3 prostate it was 96.5%; in the assay with SK-MEL-5 melanoma it was 99.6%. Moreover, the figures for the growth in the assay with UACC-62 melanoma, in the assay with LOX IMVI melanoma and in the assay with SK-MEL-28 melanoma were 97.2%, 114% and 108%, respectively.
